PubChem BioAssay (Tox21)
Several values for one entry are separate records, joined by “and”; a condition that tells them apart may be missing. Identical values can stand only once. Results filed as inconclusive are left out. Where a call stands in place of a potency, no number is given. Activity calls are given as the source filed them. Unless noted, calls follow the shape of the dose curve; as a rule, active = well fitted curve in the direction sought with a large enough effect in the repeat runs; inconclusive = weak or mixed curves; inactive = no such curve, though single readings can be large; an effect the other way counts as inactive or inconclusive.

Tests used:
[1] = qHTS assay to identify aromatase inhibitors - cell viability counter screen (AID 743084);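 also: cells stimulated with testosterone during compound exposure; nearly all actives have a fitted effect of over 55% in size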; also: potency is read from the fitted curve at half-maximal effect
[2] = molecular target: Aryl hydrocarbon receptor (Homo sapiens) (UniProt P35869); assay: qHTS assay to identify small molecule that activate the aryl hydrocarbon receptor (AhR) signaling pathway (AID 743085); also: nearly all actives have a fitted effect of over 15% in size; also: potency is read from the fitted curve at half-maximal effect;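 as to activation: HG2L7.5c1 human HepG2 liver cells with stably integrated DRE-driven firefly reporter; series mostly up to about 70 µM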
Outline: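 Luminescence (ONE-Glo) from a dioxin-responsive-element luciferase reporter in HG2L7.5c1 HepG2 cells after 24 hr compound exposure at 37C; viability measured by CellTiter-Fluor fluorescence beforehand.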

[3] = qHTS assay to identify small molecule that activate the aryl hydrocarbon receptor (AhR) signaling pathway - cell viability counter screen (AID 743086); also: nearly all actives have a fitted effect of over 45% in size; also: potency is read from the fitted curve at half-maximal effect
Outline: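 Cytotoxicity counter screen: CellTiter-Fluor signal (30 min, 37 C) in 4000 HepG2 cells/well carrying the DRE-luciferase reporter, following 24 h compound exposure at 37 C.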

[4] = molecular target: Peroxisome proliferator-activated receptor gamma (Homo sapiens) (UniProt P37231); assay: qHTS assay to identify small molecule agonists of the peroxisome proliferator-activated receptor gamma (PPARg) signaling pathway (AID 743094; active = well fitted activation curve with a large enough effect in the signal ratio in the repeat runs, not every such curve was filed as active; the % refers to the signal ratio)
Outline: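 GeneBLAzer PPARg UAS-bla HEK293H cells carrying a stably integrated beta-lactamase reporter were pre-incubated 5 h at 37C, then exposed to compounds in DMSO for 17 h at 37C; LiveBLAzer B/G FRET substrate was added for 1 h at room temperature and fluorescence read.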

[5] = qHTS assay for small molecule agonists of the antioxidant response element (ARE) signaling pathway - cell viability counter screen (AID 743203; calls by dose curve; also: nearly all actives have a fitted effect of over 55% in size; also: potency is read from the fitted curve at half-maximal effect)
Outline: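 CellSensor ARE-bla HepG2 cells, 2,000 per well, rested 5 hrs at 37C/5% CO2, then exposed to compound in DMSO for 16 hrs; viability read as CellTiter-Glo luminescence after 30 min at room temperature, in the reporter wells.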

[6] = qHTS assay for small molecule activators of the heat shock response signaling pathway - cell viability counter screen (AID 743209); also: nearly all actives have a fitted effect of over 50% in size; also: potency is read from the fitted curve at half-maximal effect
Outline: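 CellSensor HSE-bla HeLa cells, plated overnight at 37 C/5% CO2, were exposed to compounds in DMSO for 5 h at 37 C. Viability was then read in the same wells by CellTiter-Glo luminescence after 30 min at room temperature.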

[7] = qHTS assay to identify small molecule agonists of the peroxisome proliferator-activated receptor delta (PPARd) signaling pathway - cell viability counter screen (AID 743211); also: nearly all actives have a fitted effect of over 55% in size; also: potency is read from the fitted curve at half-maximal effect
Outline: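 Viability was measured as CellTiter-Glo luminescence (30 min, room temperature) in the same wells as the beta-lactamase readout. GeneBLAzer PPARd UAS-bla HEK293H cells received compound after 5 h plating and were incubated 17 h at 37 C.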

[8] = qHTS assay to identify small molecule antagonists of the peroxisome proliferator-activated receptor delta (PPARd) signaling pathway - cell viability counter screen (AID 743213); also: nearly all actives have a fitted effect of over 50% in size; also: potency is read from the fitted curve at half-maximal effect
Outline: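 PPARd-bla HEK293H cells were treated with compounds plus agonist L165041 (300 nM final) for 17 h at 37 C. Viability was then read in the same wells by CellTiter-Glo luminescence after 30 min at room temperature.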

[9] = molecular target: Bile acid receptor (Homo sapiens) (UniProt Q96RI1); assay: qHTS assay to identify small molecule antagonists of the farnesoid-X-receptor (FXR) signaling pathway (AID 743217; active = well fitted inhibition curve with a large enough effect in the signal ratio in the repeat runs, not every such curve was filed as active; the % refers to the signal ratio)
Outline: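 FXR-UAS-bla HEK 293T cells pre-incubated 5 h at 37 °C, then exposed to compounds with chenodeoxycholic acid (50 uM final) for 16 h at 37 °C. Beta-lactamase reporter read by LiveBLAzer B/G FRET substrate fluorescence after 2 h at room temperature.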

[10] = qHTS assay to identify small molecule agonists of the farnesoid-X-receptor (FXR) signaling pathway - cell viability counter screen (AID 743218); also: nearly all actives have a fitted effect of over 45% in size; also: potency is read from the fitted curve at half-maximal effect
Outline: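 FXR-UAS-bla HEK 293T cells, plated 5 h at 37 C, were exposed to compounds for 16 h at 37 C. CellTiter-Glo was then added to the same wells as the bla readout; luminescence read after 30 min at room temperature.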

[11] = qHTS assay to identify small molecule antagonists of the farnesoid-X-receptor (FXR) signaling pathway - cell viability counter screen (AID 743221; active = well fitted cell-killing curve with a large enough effect in the repeat runs, not every such curve was filed as active; also: nearly all actives have a fitted effect of over 50% in size; also: potency is read from the fitted curve at half-maximal effect)
Outline: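 Cytotoxicity counter screen run in the FXR-bla reporter wells: HEK 293T cells exposed to compound with 50 uM (final) chenodeoxycholic acid for 16 h, 37 C, then viability measured by CellTiter-Glo luminescence after 30 min, room temperature.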

[12] = molecular target: Vitamin D3 receptor (Homo sapiens) (UniProt P11473); assay: qHTS assay to identify small molecule agonists of the vitamin D receptor (VDR) signaling pathway (AID 743222; calls by dose curve)
Outline: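 VDR-bla cells were plated 4 h at 37C/5% CO2, then exposed to compounds in DMSO for 16 h. After LiveBLAzer B/G FRET substrate addition and 2 h at room temperature, beta-lactamase reporter fluorescence was read.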

[13] = qHTS assay to identify small molecule antagonists of the peroxisome proliferator-activated receptor gamma (PPARg) signaling pathway - cell viability counter screen (AID 743194); also: nearly all actives have a fitted effect of over 55% in size; also: potency is read from the fitted curve at half-maximal effect
Outline: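 Viability was measured as CellTiter-Glo luminescence in GeneBLAzer PPARg UAS-bla HEK293H cells. These cells had been exposed 17 h at 37 C to compounds together with rosiglitazone at 50 nM final, with the beta-lactamase readout taken in the same wells.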

[14] = qHTS assay for small molecule agonists of the antioxidant response element (ARE) signaling pathway (AID 743202; active = well fitted activation curve with a large enough effect in the signal ratio in the repeat runs, not every such curve was filed as active; the % refers to the signal ratio; also: potency is read from the fitted curve at half-maximal effect)
Outline: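 An ARE-responsive beta-lactamase gene stably integrated in HepG2 cells serves as reporter. After 5 h plating and 16 h compound incubation at 37 C, fluorescence of the B/G FRET substrate was measured.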

[15] = molecular target: Peroxisome proliferator-activated receptor delta (Homo sapiens) (UniProt Q03181); assay: qHTS assay to identify small molecule agonists of the peroxisome proliferator-activated receptor delta (PPARd) signaling pathway (AID 743212; calls by dose curve)
Outline: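 HEK293H UAS-bla reporter cells, human PPARd system; compounds delivered in DMSO after 5 h plating, then at 37 C. Beta-lactamase FRET read, 2 h RT substrate step.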

[16] = molecular target: Bile acid receptor (Homo sapiens) (UniProt Q96RI1); assay: qHTS assay to identify small molecule agonists of the farnesoid-X-receptor (FXR) signaling pathway (AID 743220; active = well fitted activation curve with a large enough effect in the signal ratio in the repeat runs, not every such curve was filed as active; the % refers to the signal ratio)
Outline: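 Beta-lactamase reporter under UAS control in GeneBLAzer FXR HEK 293T cells (5000/well) measured with LiveBLAzer FRET substrate after 2 h at room temperature. Compound exposure lasted 16 h at 37C.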

[17] = molecular target: Vitamin D3 receptor (Homo sapiens) (UniProt P11473); assay: qHTS assay to identify small molecule antagonists of the vitamin D receptor (VDR) signaling pathway (AID 743223; active = well fitted inhibition curve with a large enough effect in the signal ratio in the repeat runs, not every such curve was filed as active; the % refers to the signal ratio)
Outline: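 Antagonist mode: compound added to VDR-bla cells alongside agonist 1alpha,25-dihydroxyvitamin D3 (3 nM final), incubation 16 h at 37C. Read-out is LiveBLAzer FRET fluorescence, 2 h at room temperature.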

[18] = molecular target: Peroxisome proliferator-activated receptor delta (Homo sapiens) (UniProt Q03181); assay: qHTS assay to identify small molecule antagonists of the peroxisome proliferator-activated receptor delta (PPARd) signaling pathway (AID 743215; active = well fitted inhibition curve with a large enough effect in the signal ratio in the repeat runs, not every such curve was filed as active; the % refers to the signal ratio;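 also: cells stimulated with agonist L165041 at 300 nM final during compound exposure; series mostly up to about 62 µM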)
Outline: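 PPARd UAS-bla HEK293H cells were pre-incubated 5 h at 37 C, then given test compounds in DMSO plus agonist L165041 (300 nM final). After 17 h at 37 C, beta-lactamase FRET substrate was added; fluorescence read after 2 h at room temperature.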

[19] = qHTS assay for small molecule activators of the heat shock response signaling pathway (AID 743210; active = well fitted activation curve with a large enough effect in the signal ratio in the repeat runs, with a control signal flat, not every such curve was filed as active; the % refers to the signal ratio;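 also: HeLa cells with beta-lactamase reporter driven by heat shock elements; series mostly up to about 63 µM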)
Outline: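 In HSE-bla HeLa cells, 5 h compound incubation (37 C) precedes addition of LiveBLAzer B/G substrate; after 2.5 h at room temperature, fluorescence intensity indicates reporter induction.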

Chain of Peroxisome proliferator-activated receptor delta (Homo sapiens) (Q03181 whole entry, looked up): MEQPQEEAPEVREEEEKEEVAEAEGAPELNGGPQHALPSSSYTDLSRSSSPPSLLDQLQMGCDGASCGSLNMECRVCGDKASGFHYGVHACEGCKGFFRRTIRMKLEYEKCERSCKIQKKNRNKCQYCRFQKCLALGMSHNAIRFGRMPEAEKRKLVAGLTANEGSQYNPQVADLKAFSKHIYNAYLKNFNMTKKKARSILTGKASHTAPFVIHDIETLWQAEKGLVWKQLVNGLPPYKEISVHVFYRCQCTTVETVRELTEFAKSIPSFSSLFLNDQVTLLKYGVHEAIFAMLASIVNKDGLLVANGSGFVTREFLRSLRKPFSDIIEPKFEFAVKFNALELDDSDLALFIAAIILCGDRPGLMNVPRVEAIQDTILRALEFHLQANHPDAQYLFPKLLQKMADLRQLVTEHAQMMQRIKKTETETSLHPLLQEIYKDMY
Chain of Bile acid receptor (Homo sapiens) (Q96RI1 whole entry, looked up): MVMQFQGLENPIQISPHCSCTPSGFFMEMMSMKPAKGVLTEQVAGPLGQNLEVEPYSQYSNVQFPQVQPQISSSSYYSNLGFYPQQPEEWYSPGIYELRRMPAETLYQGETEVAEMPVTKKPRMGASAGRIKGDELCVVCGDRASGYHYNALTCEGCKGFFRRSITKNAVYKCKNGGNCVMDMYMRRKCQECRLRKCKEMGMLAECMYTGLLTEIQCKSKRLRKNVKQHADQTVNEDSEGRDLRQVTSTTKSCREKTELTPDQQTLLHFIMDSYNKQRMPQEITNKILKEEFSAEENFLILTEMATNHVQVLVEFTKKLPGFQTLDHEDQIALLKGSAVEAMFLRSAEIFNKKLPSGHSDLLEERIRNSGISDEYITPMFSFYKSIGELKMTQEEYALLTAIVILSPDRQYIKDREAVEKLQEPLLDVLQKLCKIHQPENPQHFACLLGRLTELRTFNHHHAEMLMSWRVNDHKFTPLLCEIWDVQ
Chain of Peroxisome proliferator-activated receptor gamma (Homo sapiens) (P37231 whole entry, looked up): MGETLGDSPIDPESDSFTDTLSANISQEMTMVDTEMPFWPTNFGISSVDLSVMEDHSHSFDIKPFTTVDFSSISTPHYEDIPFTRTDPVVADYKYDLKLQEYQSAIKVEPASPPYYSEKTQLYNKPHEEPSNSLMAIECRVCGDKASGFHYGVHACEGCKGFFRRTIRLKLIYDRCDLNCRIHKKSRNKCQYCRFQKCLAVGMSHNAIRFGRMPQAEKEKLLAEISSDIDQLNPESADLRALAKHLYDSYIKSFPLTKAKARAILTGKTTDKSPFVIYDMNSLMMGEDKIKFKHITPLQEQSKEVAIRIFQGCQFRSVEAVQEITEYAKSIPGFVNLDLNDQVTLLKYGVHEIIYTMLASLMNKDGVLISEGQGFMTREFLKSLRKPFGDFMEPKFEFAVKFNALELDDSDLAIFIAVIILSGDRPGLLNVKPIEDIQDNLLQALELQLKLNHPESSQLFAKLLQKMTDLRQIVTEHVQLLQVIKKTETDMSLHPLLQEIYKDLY
Chain of Vitamin D3 receptor (Homo sapiens) (P11473 whole entry, looked up): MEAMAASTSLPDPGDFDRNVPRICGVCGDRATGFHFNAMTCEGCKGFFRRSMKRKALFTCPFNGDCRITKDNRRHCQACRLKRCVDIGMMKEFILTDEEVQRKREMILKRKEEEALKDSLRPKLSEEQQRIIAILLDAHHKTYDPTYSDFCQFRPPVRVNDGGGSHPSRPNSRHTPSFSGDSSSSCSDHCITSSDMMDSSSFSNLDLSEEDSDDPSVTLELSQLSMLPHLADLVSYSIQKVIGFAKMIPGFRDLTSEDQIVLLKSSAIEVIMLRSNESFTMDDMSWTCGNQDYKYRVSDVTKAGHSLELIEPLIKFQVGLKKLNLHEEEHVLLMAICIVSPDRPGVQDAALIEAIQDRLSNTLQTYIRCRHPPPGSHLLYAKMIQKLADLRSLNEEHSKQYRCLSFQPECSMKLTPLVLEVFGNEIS
Chain of Aryl hydrocarbon receptor (Homo sapiens) (P35869 whole entry, looked up): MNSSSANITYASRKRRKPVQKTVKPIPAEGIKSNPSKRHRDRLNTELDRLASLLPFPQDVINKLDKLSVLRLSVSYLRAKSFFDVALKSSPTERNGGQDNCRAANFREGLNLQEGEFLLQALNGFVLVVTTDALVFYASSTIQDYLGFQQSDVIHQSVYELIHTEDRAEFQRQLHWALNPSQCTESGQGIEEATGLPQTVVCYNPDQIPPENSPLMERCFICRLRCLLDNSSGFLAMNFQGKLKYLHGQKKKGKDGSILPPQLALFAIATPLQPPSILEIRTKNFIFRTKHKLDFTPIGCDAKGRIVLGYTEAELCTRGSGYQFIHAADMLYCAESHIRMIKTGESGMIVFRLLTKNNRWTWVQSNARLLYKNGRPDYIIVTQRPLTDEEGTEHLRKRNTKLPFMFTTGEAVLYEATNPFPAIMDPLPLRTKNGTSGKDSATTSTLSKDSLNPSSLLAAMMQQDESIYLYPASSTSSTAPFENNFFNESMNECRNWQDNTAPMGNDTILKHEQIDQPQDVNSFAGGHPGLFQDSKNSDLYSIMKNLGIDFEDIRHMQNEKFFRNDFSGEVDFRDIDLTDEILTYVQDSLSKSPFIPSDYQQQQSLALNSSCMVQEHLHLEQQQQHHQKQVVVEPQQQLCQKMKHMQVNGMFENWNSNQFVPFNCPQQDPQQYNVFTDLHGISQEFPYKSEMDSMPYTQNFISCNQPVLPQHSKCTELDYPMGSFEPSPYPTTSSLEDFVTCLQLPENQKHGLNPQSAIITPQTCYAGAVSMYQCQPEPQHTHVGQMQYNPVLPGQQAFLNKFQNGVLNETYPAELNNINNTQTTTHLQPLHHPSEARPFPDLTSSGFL

SMILES: CN(C)c1ccc(SC#N)cc1
- Potency [1]: inactive
- Potency [2]: inactive
- Potency [3]: inactive
- Potency [4]: inactive
- Potency [5]: inactive
- Potency [6]: inactive
- Potency [7]: inactive
- Potency [8]: inactive
- Potency [9]: inactive
- Potency [10]: inactive
- Potency [11]: inactive
- Potency [12]: inactive

SMILES: CCCC/C=C/CCCCO
- Potency [1]: inactive
- Potency [2]: inactive
- Potency [3]: inactive
- Potency [4]: inactive
- Potency [13]: inactive
- Potency [14]: inactive
- Potency [5]: inactive
- Potency [6]: inactive
- Potency [8]: inactive
- Potency [11]: inactive
- Potency [12]: inactive

SMILES: Cn1cc(C(=O)[C@@H]2CCc3nc[nH]c3C2)c2ccccc21
- Potency [1]: inactive
- Potency [2]: inactive
- Potency [3]: inactive
- Potency [4]: inactive
- Potency [13]: inactive
- Potency [14]: inactive
- Potency [5]: inactive
- Potency [6]: inactive
- Potency [7]: inactive
- Potency [15]: inactive
- Potency [9]: inactive
- Potency [10]: inactive
- Potency [16]: inactive
- Potency [11]: inactive
- Potency [12]: inactive
- Potency [17]: inactive

SMILES: O=Cc1cc(O)ccc1Br
- Potency [1]: inactive
- Potency [2]: inactive
- Potency [3]: inactive
- Potency [4]: inactive
- Potency [5]: inactive
- Potency [15]: inactive
- Potency [8]: inactive
- Potency [18]: inactive
- Potency [9]: inactive
- Potency [10]: inactive
- Potency [16]: inactive
- Potency [11]: inactive
- Potency [12]: inactive
- Potency [17]: inactive

SMILES: O=C(c1ccc(F)cc1)C1CCN(CCn2c(=O)[nH]c3ccccc3c2=O)CC1
- Potency [1]: inactive
- Potency [2]: inactive
- Potency [3]: inactive
- Potency [4]: inactive
- Potency [13]: inactive
- Potency [14]: inactive
- Potency [5]: inactive
- Potency [6]: inactive
- Potency [19]: inactive
- Potency [15]: inactive
- Potency [8]: inactive
- Potency [18]: inactive
- Potency [10]: inactive
- Potency [11]: inactive

SMILES: Cc1cccc(CN2CCN(C(c3ccccc3)c3ccc(Cl)cc3)CC2)c1 (configuration not stated)
- Potency [1]: inactive
- Potency [2]: inactive
- Potency [3]: inactive
- Potency [4]: inactive
- Potency [13]: inactive
- Potency [5]: inactive
- Potency [6]: inactive
- Potency [19]: inactive
- Potency [7]: 26.6 µM (active)
- Potency [15]: inactive
- Potency [8]: inactive
- Potency [18]: inactive
- Potency [10]: 29.8 µM (active)
- Potency [11]: inactive

SMILES: CSc1ccc(C(=O)c2[nH]c(=O)[nH]c2C)cc1
- Potency [1]: inactive
- Potency [2]: inactive
- Potency [3]: inactive
- Potency [13]: inactive
- Potency [14]: inactive
- Potency [5]: inactive
- Potency [19]: inactive
- Potency [15]: inactive
- Potency [8]: inactive
- Potency [18]: inactive
- Potency [10]: inactive
- Potency [11]: inactive
- Potency [12]: inactive
- Potency [17]: inactive

SMILES: CCCCC(CC)CN=C(N)NC(N)=NCCCCCCN=C(N)NC(N)=NCC(CC)CCCC (configuration not stated)
- Potency [1]: 26.6 µM (active)
- Potency [2]: inactive
- Potency [3]: 21.1 µM (active)
- Potency [13]: 11.9 µM (active)
- Potency [5]: 9.44 µM (active)
- Potency [6]: 23.7 µM (active)
- Potency [8]: 8.41 µM (active)
- Potency [10]: 13.3 µM (active)
- Potency [11]: 21.1 µM (active)

SMILES: NNc1nc(-c2ccc([N+](=O)[O-])cc2)cs1
- Potency [1]: 30.6 µM (active)
- Potency [2]: 9.69 µM (active)
- Potency [3]: inactive
- Potency [13]: 24.5 µM (active)
- Potency [14]: 9.69 µM (active)
- Potency [11]: inactive
- Potency [17]: inactive

SMILES: CC1=NC(C)OC1C (configuration not stated)
- Potency [1]: inactive
- Potency [2]: inactive
- Potency [3]: inactive
- Potency [13]: inactive
- Potency [14]: 30.6 µM (active)
- Potency [5]: inactive
- Potency [19]: inactive
- Potency [7]: inactive
- Potency [8]: inactive
- Potency [10]: inactive
- Potency [11]: inactive

SMILES: CCCCC(CC)COP(=O)(O)OCC(CC)CCCC (configuration not stated)
- Potency [1]: inactive
- Potency [2]: inactive
- Potency [3]: inactive
- Potency [13]: inactive
- Potency [5]: 61.1 µM (active)
- Potency [6]: 49.1 µM (active) and 43.6 µM (active)
- Potency [7]: 55 µM (active)
- Potency [8]: inactive
- Potency [10]: 55 µM (active) and 43.6 µM (active)
- Potency [16]: inactive
- Potency [11]: inactive
- Potency [17]: inactive

SMILES: CCCCCCCCCCCCCC[P+](CCCC)(CCCC)CCCC (tested in a mixture with another compound)
- Potency [1]: 4.35 µM (active)
- Potency [2]: inactive
- Potency [3]: inactive
- Potency [13]: 0.277 µM (active)
- Potency [5]: 19.4 µM (active)
- Potency [6]: 11 µM (active)
- Potency [7]: inactive
- Potency [15]: inactive
- Potency [18]: inactive
- Potency [10]: 17.5 µM (active)
- Potency [11]: 22 µM (active)
- Potency [12]: inactive
- Potency [17]: inactive
